Inconclusive results are not listed. A call without a number means that no potency is given here. The source made the active and inactive calls. Calls come from the whole dose curve; as a rule, active = well fitted curve in the direction sought with a large enough effect; inconclusive = small, poorly fitted or top-dose-only effect, or another doubt; inactive = no such curve, though single readings can be large; an effect the other way counts as inactive or inconclusive.
Experiments:
[1] = qHTS of pediatric cancer cell lines to identify multiple opportunities for drug repurposing: Confirmatory screen for Saos-2 cells (AID 1347127); note: nearly all actives have a fitted effect of over 60% in size; note: potency is the fitted concentration of half-maximal effect
How it was run: (§1)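 Cells (500-1,000/well) rested 5 h, then received compounds for 48 h; metabolically active cells were measured by CellTiter-Glo luminescence. Final concentrations spanned up to 46 µM (MIPE, 11-point) or 0.59 nM-46 µM (NPC, 8-point) in primary screens, 11-point in follow-ups.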

[2] = qHTS of pediatric cancer cell lines to identify multiple opportunities for drug repurposing: Confirmatory screen for OHS-50 cells (AID 1347128);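 note: compound exposure lasted 48 h at 37 degrees C; nearly all actives have a fitted effect of over 55% in size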; note: potency is the fitted concentration of half-maximal effect
How it was run: as §1

[3] = qHTS of pediatric cancer cell lines to identify multiple opportunities for drug repurposing: Confirmatory screen for SK-N-SH cells (AID 1347129);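 note: cells exposed to compound for 48 h before viability read; nearly all actives have a fitted effect of over 60% in size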; note: potency is the fitted concentration of half-maximal effect
How it was run: as §1

[4] = system: Zika virus NS2B-NS3 protease (linked construct); test: Primary screen NINDS Rhodamine qHTS for Zika virus inhibitors (AID 1347160); note: nearly all actives have a fitted effect of over 55% in size
How it was run: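 Percent inhibition, normalized to uninhibited and enzyme-free controls, is fitted to a 4-parameter Hill equation. Fluorescence change comes from a 15-min cleavage of 1.5 microM bis-peptide Rhodamine110 substrate by 25 nM linked NS2B-NS3 at room temperature.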

[5] = system: Zika virus NS2B-NS3 protease; test: Primary screen GU AMC qHTS for Zika virus inhibitors (AID 1347154); note: nearly all actives have a fitted effect of over 70% in size
How it was run: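 Fluorogenic AMC-substrate cleavage by noncovalent NS2B-NS3 protease complex (25 nM, pH 8.0 Tris buffer with Tween 20) followed for 15 minutes at room temperature (~20% conversion). Percent inhibition from ex340/em450 signal change, fitted by 4-parameter Hill equation.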

[6] = system: Zika virus NS2B-NS3 protease (unlinked); test: Optimization of GU AMC qHTS for Zika virus inhibitors: Unlinked NS2B-NS3 protease assay (AID 1347151); note: series mostly up to about 52 µM; nearly all actives have a fitted effect of over 80% in size
How it was run: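 Noncovalent NS2B hydrophilic domain–NS3 protease complex (25 nM final) in 10 mM Tris-HCl pH 8.0, 0.01% Tween 20; AMC substrate, room temperature 15 min (~20% conversion); fluorescence change normalized, 4-parameter Hill fit.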

[7] = target: Lysine-specific demethylase 5B (Homo sapiens) (UniProt Q9UGL1); test: Optimization screen for KDM5B Histone Demethylases FDH coupled qHTS against the LOPAC library (AID 1347166)
How it was run: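 KDM5BDeltaAP (200nM final) preincubated 10 min with compound, then 12.5uM H3K4Me3, 25uM a-ketoglutarate, ascorbate, Fe(II), NAD+ and FDH added; 50mM HEPES pH 7.5, 0.01% Tween-20. NADH fluorescence (340/450 nm) change over 30 min, room temperature.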

Lysine-specific demethylase 5B (Homo sapiens), sequence (Q9UGL1 whole entry, looked up): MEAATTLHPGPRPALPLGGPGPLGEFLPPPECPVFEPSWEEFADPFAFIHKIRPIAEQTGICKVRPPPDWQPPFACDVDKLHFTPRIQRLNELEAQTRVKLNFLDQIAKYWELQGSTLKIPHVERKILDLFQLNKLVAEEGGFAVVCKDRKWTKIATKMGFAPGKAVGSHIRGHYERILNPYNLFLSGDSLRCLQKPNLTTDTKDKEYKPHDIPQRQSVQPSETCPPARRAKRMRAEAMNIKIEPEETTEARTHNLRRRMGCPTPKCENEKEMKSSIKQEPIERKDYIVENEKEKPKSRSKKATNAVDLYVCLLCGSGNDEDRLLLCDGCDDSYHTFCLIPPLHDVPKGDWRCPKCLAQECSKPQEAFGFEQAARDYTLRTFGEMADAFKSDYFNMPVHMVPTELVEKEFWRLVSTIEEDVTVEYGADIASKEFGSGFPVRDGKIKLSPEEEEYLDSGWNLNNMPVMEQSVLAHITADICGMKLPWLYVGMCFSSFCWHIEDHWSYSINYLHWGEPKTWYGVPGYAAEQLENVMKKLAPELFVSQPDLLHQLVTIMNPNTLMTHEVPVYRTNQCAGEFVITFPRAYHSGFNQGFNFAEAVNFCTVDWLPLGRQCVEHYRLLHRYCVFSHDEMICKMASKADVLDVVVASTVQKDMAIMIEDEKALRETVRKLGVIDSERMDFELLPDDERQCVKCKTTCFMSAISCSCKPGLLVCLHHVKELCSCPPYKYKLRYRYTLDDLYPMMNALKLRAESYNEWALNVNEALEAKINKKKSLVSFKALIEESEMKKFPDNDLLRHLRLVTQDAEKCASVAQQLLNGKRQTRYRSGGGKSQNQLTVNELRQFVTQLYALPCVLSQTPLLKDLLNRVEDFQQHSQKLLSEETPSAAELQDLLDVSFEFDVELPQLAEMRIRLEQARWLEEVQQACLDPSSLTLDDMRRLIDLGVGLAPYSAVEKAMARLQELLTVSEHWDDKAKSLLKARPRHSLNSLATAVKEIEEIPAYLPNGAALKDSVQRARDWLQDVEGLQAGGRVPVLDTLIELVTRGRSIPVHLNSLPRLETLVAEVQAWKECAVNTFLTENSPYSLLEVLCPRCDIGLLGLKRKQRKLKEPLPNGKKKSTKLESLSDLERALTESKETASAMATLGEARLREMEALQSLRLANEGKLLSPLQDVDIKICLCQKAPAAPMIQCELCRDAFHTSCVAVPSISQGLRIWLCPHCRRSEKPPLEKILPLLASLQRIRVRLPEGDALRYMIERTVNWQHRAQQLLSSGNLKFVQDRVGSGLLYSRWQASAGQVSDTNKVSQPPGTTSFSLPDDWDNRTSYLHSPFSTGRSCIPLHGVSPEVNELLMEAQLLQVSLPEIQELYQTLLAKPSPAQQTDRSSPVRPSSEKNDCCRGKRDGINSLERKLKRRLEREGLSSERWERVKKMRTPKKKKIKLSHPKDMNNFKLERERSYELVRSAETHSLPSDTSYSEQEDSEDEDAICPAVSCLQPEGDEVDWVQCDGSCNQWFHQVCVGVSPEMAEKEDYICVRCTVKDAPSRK

SMILES	Potency [1]	Potency [2]	Potency [3]	Potency [4]	Potency [5]	Potency [6]	outcome [7]
COc1ncc(-c2ccc3nccc(-c4ccnnc4)c3c2)cc1NS(=O)(=O)c1ccc(F)cc1F	46.5 nM (active)	233 nM (active)	187 nM (active)	inactive			
O=C(O)c1ccc(-c2cc3cccnc3c(-c3ccc4nonc4c3)n2)cc1	5220 nM (active)	6570 nM (active)	inactive		inactive		
CC(=NNC(=S)N1CCC1)c1ccccn1	inactive	inactive			inactive		
CC1(C)CCC[C@@]2(C)[C@@H]1CC[C@@]1(C)OC(=O)C[C@H]21	inactive	inactive	inactive		inactive		
CC1(C)S[C@H]2[C@H](NC(=O)[C@@H](N)c3ccc(O)cc3)C(=O)N2[C@@H]1C(=O)O	inactive	inactive	inactive		inactive		
NS(=O)(=O)c1cccc2c1C(=O)c1cccc(O)c1C2=O	928 nM (active)	2930 nM (active)	2090 nM (active)				
CC1(C)O[C@H]2C[C@@H]3[C@H]4CCC5=CC(=O)C=C[C@]5(C)[C@@]4(F)[C@@H](O)C[C@]3(C)[C@]2(C(=O)CO)O1	inactive	inactive	inactive		inactive		
COc1cccc(-c2cc(=O)c3ccccc3o2)c1N	inactive	inactive				inactive	inactive
NC1=N[C@@]2(c3cc(NC(=O)c4ccc(F)cn4)ccc3F)COC[C@@H]2CS1	inactive	inactive	inactive		inactive		
Oc1ccc(C2CCN(c3ccnc4ccccc34)CC2)cc1O	inactive		20900 nM (active)				
OC[C@H]1O[C@@H](n2cnc3c2NC=NC[C@@H]3O)C[C@H]1O	inactive	inactive	inactive		inactive		

Reference: PubChem BioAssay (NCATS)
